Reference: PubChem BioAssay (Tox21)
Inconclusive results are not listed. Where a call stands in place of a potency, no number is given. Unmarked numbers belong to inactive results. Calls of active or inactive are those of the source. Unless noted, the call rests on the fitted dose curve; in most records, active means well fitted curve in the direction sought with a large enough effect in the repeat runs; inconclusive means weak or mixed curves; inactive means no such curve, though single readings can be large; an effect the other way counts as inactive or inconclusive.

Assays:
[1] = qHTS assay to identify small molecule antagonists of the vitamin D receptor (VDR) signaling pathway - cell viability counter screen (AID 743225); further: nearly all actives have a fitted effect of over 50% in size
Summary of the method: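 VDR-bla HEK 293T cells, 4 h pre-incubation at 37C, then compound plus 1-alpha,25-dihydroxyvitamin D3 (3 nM final) for 16 h. After the beta-lactamase FRET read, CellTiter-Glo was added to the same wells; luminescence after 30 min at room temperature.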

[2] = qHTS assay to identify small molecule agonists of the NFkB signaling pathway (AID 1159509; active means well fitted curve in the direction sought with a large enough effect in the signal ratio in the repeat runs, not every such curve was filed as active; the % refers to the signal ratio; further: series mostly up to about 61 µM)
Summary of the method: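 NFkB-bla ME-180 cells with a beta-lactamase reporter under an NF-kB response element were plated overnight, treated with compounds in DMSO for 5 hr at 37 C, then loaded with FRET substrate for 1.5 hr at room temperature.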

[3] = qHTS assay to identify small molecule agonists of the NFkB signaling pathway - cell viability counter screen (AID 1159515; calls by dose curve; further: series mostly up to about 61 µM; nearly all actives have a fitted effect of over 55% in size)
Summary of the method: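 Viability in NFkB-bla ME-180 cells was measured by CellTiter-Glo luminescence, 30 min room temperature, in wells already treated 5 hr with compounds and read for reporter FRET.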

[4] = qHTS assay to identify small molecule agonists of the endoplasmic reticulum stress response signaling pathway - cell viability counter screen (AID 1159517; calls by dose curve; further: nearly all actives have a fitted effect of over 50% in size; further: potency means the concentration at half of the fitted maximal effect;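 on activity change, negative = cytotoxicity: HeLa cells carrying an ER stress response element beta-lactamase reporter; series mostly up to about 61 µM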)
Summary of the method: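 Luminescence readout: CellTiter-Glo, 30 min RT, same wells as the ESRE-bla reporter read. HeLa ESRE-bla, 1,500 cells/well, o/n 37 C; cpd 5 hr 37 C/5% CO2.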

[5] = qHTS assay to identify small molecule antagonists of the retinoid-related orphan receptor gamma (ROR-gamma) signaling pathway - cell viability counter screen (AID 1159520); further: nearly all actives have a fitted effect of over 50% in size
Summary of the method: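 Tet-on ROR gamma CHO cells (1,000/well) were plated 4 hr, given compounds in DMSO for 2 hr at 37 C, then induced with 1 uM final doxycycline for 16 hr. Viability was read as ATP by CellTiter-Glo luminescence after 30 min.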

[6] = target: Nuclear receptor ROR-gamma (Homo sapiens) (UniProt P51449); assay: qHTS assay to identify small molecule antagonists of the retinoid-related orphan receptor gamma (ROR-gamma) signaling pathway (AID 1159521;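 further: CHO cells with doxycycline inducible ROR-gamma driving an RORE luciferase reporter; top concentration of the series differs between compounds; nearly all actives have a fitted effect of over 50% in size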)
Summary of the method: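 Tet-on RORγ CHO cells carrying a ROR response element–luciferase reporter were pretreated with compounds for 2 h, then induced with 1 uM (final) doxycycline hyclate for 16 h at 37 C. Antagonism was read as decreased ONE-Glo luminescence.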

[7] = qHTS assay to identify small molecule agonists of the AP-1 signaling pathway - cell viability counter screen (AID 1159525; calls by dose curve; further: nearly all actives have a fitted effect of over 55% in size)
Summary of the method: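 ME-180 AP-1-bla, 2500 cells/well, Opti-MEM + 0.5% dialyzed FBS; overnight 37 °C; cpd 15-pt titration, 5 h 37 °C; CellTiter-Glo 30 min RT; luminescence read; normalised to TOAB and DMSO controls.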

[8] = qHTS assay to identify small molecule agonists of the AP-1 signaling pathway (AID 1159526; calls by dose curve)
[9] = target: Retinoic acid receptor RXR-alpha (Homo sapiens) (UniProt P19793); assay: qHTS assay to identify small molecule agonists of the RXR signaling pathway (AID 1159527; calls by dose curve; further: nearly all actives have a fitted effect of over 35% in size)
Summary of the method: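 GeneBLAzer RXR-alpha-UAS-bla HEK 293T cells in medium with 2% charcoal-stripped FBS, pre-incubated 5 hr at 37 C, then exposed to compounds 16 hr. Beta-lactamase reporter read by FRET substrate, 2 hr room temperature, 460/530 nm emission.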

[10] = qHTS assay to identify small molecule agonists of the RXR signaling pathway - cell viability counter screen (AID 1159529)
Summary of the method: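 RXR-alpha-UAS-bla HEK 293T cells in medium with 2% charcoal-stripped FBS were preincubated 5 hr, then exposed to compounds for 16 hr at 37 C. Viability was read as CellTiter-Glo luminescence after 30 min at room temperature.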

[11] = qHTS assay to identify small molecule antagonists of the retinoid acid receptor (RAR) signaling pathway - cell viability counter screen (AID 1159551); further: nearly all actives have a fitted effect of over 35% in size
Summary of the method: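 Following overnight attachment, C3RL4 reporter cells received DMSO-dissolved compounds and then retinol (1 uM final). Six hours later at 37 C, ATP content was measured by CellTiter-Glo luminescence.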

[12] = qHTS assay to identify small molecule antagonists of the retinoic acid receptor (RAR) signaling pathway (AID 1159552; further: nearly all actives have a fitted effect of over 50% in size)
Summary of the method: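 RARE-luc C3RL4 cells; cpds + 1 uM (final) retinol, 6 hr, 37 C/5% CO2; luciferase reagent, 30 min RT, luminescence readout. Inhibitors of retinol-driven signal scored.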

[13] = qHTS assay to identify small molecule agonists of the retinoic acid receptor (RAR) signaling pathway (AID 1159553); further: potency means the concentration at half of the fitted maximal effect
Summary of the method: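 Cell line C3RL4, RARE luciferase reporter. Treatment: compounds in DMSO, 6 hr, 37 C, 5% CO2, after overnight plating. Detection: luminescence, 30 min RT after reagent.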

Retinoic acid receptor RXR-alpha (Homo sapiens), sequence (P19793 whole entry, looked up): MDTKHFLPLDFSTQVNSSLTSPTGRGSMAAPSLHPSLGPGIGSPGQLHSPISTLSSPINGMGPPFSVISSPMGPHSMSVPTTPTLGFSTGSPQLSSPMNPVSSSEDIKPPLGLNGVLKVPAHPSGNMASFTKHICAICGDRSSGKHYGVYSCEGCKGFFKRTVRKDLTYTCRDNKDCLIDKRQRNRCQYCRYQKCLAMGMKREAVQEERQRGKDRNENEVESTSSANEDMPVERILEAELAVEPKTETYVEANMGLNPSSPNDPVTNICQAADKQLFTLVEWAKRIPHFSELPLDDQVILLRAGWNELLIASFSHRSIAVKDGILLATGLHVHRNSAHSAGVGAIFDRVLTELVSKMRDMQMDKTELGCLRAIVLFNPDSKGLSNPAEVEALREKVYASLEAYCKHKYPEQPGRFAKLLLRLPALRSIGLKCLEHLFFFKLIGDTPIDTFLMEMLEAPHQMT

Row | SMILES | Potency [1] | outcome [2] | Potency [3] | Potency [4] | Potency [5] | Potency [6] | Potency [7] | outcome [8] | Potency [9] | Potency [10] | Potency [11] | Potency [12] | Potency [13] | activity, negative = cytotoxicity [5] | activity change, negative = inhibition [6] | viability change, negative = cytotoxic [7] | activation [8] | activation [9] | activity change, negative = cytotoxicity [11] | activity, negative = inhibition [12]
1 | CC(CO)(CO)C(=O)O | inactive | inactive | inactive | inactive | inactive | inactive | inactive | inactive | inactive | inactive | inactive | – | – | – | – | – | – | – | – | –
2 | NC(=O)CCCCC(N)=O | inactive | inactive | inactive | inactive | inactive | inactive | inactive | inactive | inactive | – | inactive | – | – | – | – | – | – | – | – | –
3 | Cc1ccccc1S(N)(=O)=O | inactive | inactive | inactive | inactive | inactive | inactive | inactive | inactive | inactive | inactive | inactive | inactive | inactive | – | – | – | – | – | – | –
4 | CC(O)Cn1cnc2c1c(=O)n(C)c(=O)n2C (configuration not stated) | inactive | inactive | inactive | inactive | inactive | inactive | inactive | inactive | inactive | inactive | inactive | – | inactive | – | – | – | – | – | – | –
5 | N[C@@H](Cc1cc(I)c(O)c(I)c1)C(=O)O | inactive | inactive | inactive | inactive | inactive | inactive | inactive | inactive | inactive | inactive | inactive | – | inactive | – | – | – | – | – | – | –
6 | CC1CCCC(=O)C1=O (configuration not stated) | inactive | inactive | inactive | inactive | inactive | inactive | inactive | inactive | inactive | inactive | inactive | inactive | inactive | – | – | – | – | – | – | –
7 | CCOC(=O)N1CCC(Nc2ccc(Cl)cc2N)CC1 | inactive | inactive | inactive | inactive | inactive | inactive | inactive | inactive | inactive | inactive | inactive | – | inactive | – | – | – | – | – | – | –
8 | CCCCCCCCCCCCCCN(C)C | inactive | inactive | inactive | inactive | – | – | – | – | – | – | – | – | inactive | 0.214% [at 19 µM] | -1.54% [at 19 µM] | 1.48% [at 15.8 µM] | -14.8% [at 15.8 µM] | 7.58% [at 15.8 µM] | 0.962% [at 19 µM] | -4.35% [at 19 µM]
9 | FC(F)(F)C(F)(F)C(F)(F)C(F)(F)CCI | – | inactive | inactive | inactive | inactive | inactive | inactive | inactive | inactive | – | inactive | inactive | inactive | – | – | – | – | – | – | –
10 | SCCc1cnccn1 | inactive | inactive | inactive | inactive | inactive | inactive | inactive | inactive | inactive | – | inactive | – | – | – | – | – | – | – | – | –
11 | C=Cc1ccc(OC(C)=O)cc1 | inactive | inactive | inactive | inactive | inactive | inactive | inactive | inactive | inactive | inactive | inactive | inactive | inactive | – | – | – | – | – | – | –
12 | Cc1ccc2nc(N)[nH]c(=O)c2c1Sc1ccncc1 | inactive | inactive | inactive | inactive | inactive | inactive | inactive | inactive | inactive | inactive | inactive | – | – | – | – | – | – | – | – | –
13 | CC(C)(C)S | inactive | inactive | inactive | inactive | inactive | inactive | inactive | inactive | inactive | inactive | inactive | inactive | inactive | – | – | – | – | – | – | –
14 | CC1CCC(C(C)CS)CC1S (configuration not stated) | inactive | inactive | inactive | 19.5 µM (active) | inactive | inactive | inactive | inactive | inactive | inactive | inactive | inactive | inactive | – | – | – | – | – | – | –
15 | NC(=O)c1ccccc1[N+](=O)[O-] | inactive | inactive | inactive | inactive | inactive | inactive | inactive | inactive | inactive | inactive | inactive | inactive | inactive | – | – | – | – | – | – | –
16 | Nc1ccc(N=Nc2ccc(N)cc2)cc1 | inactive | inactive | inactive | inactive | inactive | inactive | inactive | inactive | inactive | – | inactive | inactive | 863 nM (active) | – | – | – | – | – | – | –
17 | COc1cc(NS(=O)(=O)c2ccc(N)cc2)nc(C)n1 | inactive | inactive | inactive | inactive | inactive | inactive | inactive | inactive | inactive | – | inactive | inactive | inactive | – | – | – | – | – | – | –
18 | CCCCCCCCCCCCCCCCCC(=O)OCC(CC)CCCC (configuration not stated) | inactive | inactive | inactive | inactive | inactive | inactive | inactive | inactive | inactive | inactive | inactive | inactive | inactive | – | – | – | – | – | – | –
19 | Cc1ccc(NC(=O)N(C)C)cc1NC(=O)N(C)C | inactive | inactive | inactive | inactive | inactive | inactive | inactive | inactive | inactive | inactive | inactive | inactive | inactive | – | – | – | – | – | – | –
20 | CC(C)OC(=O)c1ccccc1C(=O)OC(C)C | inactive | inactive | inactive | inactive | inactive | inactive | inactive | inactive | inactive | inactive | inactive | inactive | inactive | – | – | – | – | – | – | –
